The source of these data is PubChem BioAssay AID1745847 (National Center for Advancing Translational Sciences (NCATS), 2022).

Each structure is given as a SMILES string. Out of some 2,100 compounds screened, about 670 (32%) were called active. About 50% were inconclusive and are not listed. The list shows a part of the results. A number with no mark means an inactive call. Calls follow the shape of the dose curve; as a rule, active = well fitted inhibition curve with a large enough effect; inconclusive = small, poorly fitted or top-dose-only effect; inactive = no such curve, though single readings can be large or run the other way.
% is scaled to controls: 0 for no effect and ±100 for the full control effect; potency is read from the fitted curve at half-maximal effect.

A short description of the experiment: CMV-Luciferase Counterscreen for Inhibitors of ATXN expression. Also: nearly all actives have a fitted effect of over 55% in size. Particulars: HEK-293 CMV-luciferase reporter, luminescence, 24 h; series mostly up to 57.5 µM; activity change, negative = inhibition: at the top concentration. (A counterscreen serves to expose hits that act by an unwanted route or on another target.)
For the molecule `N/C(=C\C(=O)c1cc(Cl)ccc1O)C(Cl)(Cl)Cl`, the activity change, negative = inhibition was 21.6% [at 11.4 µM].
As for `Cn1c(=O)c(C#N)c(-c2ccc(F)cc2)c2cc(C(=O)c3cc(Cl)cc(Cl)c3O)cnc21`, the Potency is 3.55 µM (active).
Same read-out and setting: the result for `O=C(c1cnc(N2CCN(c3ccccn3)CC2)c2ccccc12)N1CCN(c2cccc(Cl)c2)CC1` reads 6.31 µM (active).
With `O=[N+]([O-])c1ccc(O)c2ncccc12`, the Potency is 7.08 µM (active).
As to `Nc1nc(NCCCN2CCOCC2)nc(Nc2cccc(Cl)c2)c1[N+](=O)[O-]`, the activity change, negative = inhibition was -21.5% [at 11.4 µM].
In the case of `Oc1ccc2ccccc2c1/C=C/c1ccc2c(Br)cc(Br)c(O)c2n1`, the Potency was 3.16 µM (active).
As for `Cc1cc(C)c(S(=O)(=O)/N=C2\C=C(Nc3ccc(C(=O)O)cc3)C(=O)c3ccccc32)c(C)c1`, the Potency was 1.58 µM (active).
For `Cc1cccc(/C=C/C(=O)c2ccc([N+](=O)[O-])o2)c1`, the Potency is 3.55 µM (active).
Same read-out and setting: the result for `O=c1cnnc(N/N=C/c2ccccn2)[nH]1` reads 1.41 µM (active); that for `O=C(CNC(=O)c1cccc(F)c1)N/N=C/c1cc(Br)ccc1OC(=O)/C=C/c1ccco1`, 4.47 µM (active).
On to `Cc1ccnn1CC(=O)N/N=C/c1ccc([N+](=O)[O-])s1`, for which the Potency is 15.8 µM (active).
In the case of `Cc1ccc2c(c1)-c1c(cnn1CC(=O)N1CCCN(Cc3ccccc3F)C1)CO2`, the activity change, negative = inhibition was -25.8% [at 11.4 µM].
For the molecule `C=CCOC(=O)C1=C(C)NC(SCC)=C(C#N)C1c1ccc(Cl)cc1` (stereo not drawn), the Potency is 20 µM (active).
Still for that read-out and setting: the result for `OCCNc1c2ccccc2nc2c(F)c(F)c(F)c(F)c12` reads 7.94 µM (active); that for `COc1cccc(/C=N/NC(=O)CNC(=O)C2COc3ccccc3O2)c1O` (stereo not drawn), 7.94 µM (active); that for `CCOC(=O)c1c(SCCN2CCCCC2)n(-c2ccccc2)c(=S)n(-c2ccccc2)c1=O`, 22.4 µM (active).
On to `O=C(c1ccc(Cn2c(=S)[nH]c3ccccc3c2=O)cc1)N1CCN(c2ccccn2)CC1`, for which the Potency was 3.16 µM (active).
On the same count and under the same terms, the result for `O=C1N/C(=N/N=C/c2ccccc2O)SC1Cc1ccc(F)cc1` (stereo not drawn) reads 12.6 µM (active).
For the molecule `OC(c1ccccc1)(c1nc(-c2cc3ccccc3o2)cs1)C(F)(F)F` (stereo not drawn), the “activity change, negative = inhibition” value was 31.2%.
Turning to `Cc1cccc(OCC(=O)NCC(=O)N/N=C/c2cc(Br)cc(Br)c2O)c1`, the Potency is 5.01 µM (active).
On the same count and under the same terms, the result for `S=C(NCc1cccnc1)Nc1ccc(Oc2ccc(Cl)cc2)cc1` reads 10 µM (active); that for `O=C(c1ccc2c(c1)OCO2)N(Cc1cccs1)C1(C(=O)NC2CCCCC2)CCCCC1`, 28.2 µM (active).
Take `Cc1ccc(/C=C2/SC(=S)N(CCCC(=O)Nc3cc([N+](=O)[O-])ccc3O)C2=O)cc1`: the Potency was 28.2 µM (active).
Still for that read-out and setting: the result for `CCCCC(=O)NC(c1ccccc1)c1ccc2cccnc2c1O` (stereo not drawn) reads 3.98 µM (active).
For `NC(=S)N1OC[C@@H]2COc3ccc4ccccc4c3[C@@H]21`, the “activity change, negative = inhibition” value is 43.5%.
On the same count and under the same terms, the result for `COc1cc(/C=C/c2ccc3cccc(O)c3n2)cc(OC)c1OC` reads 16.4%.
Turning to `Cc1cc2oc3ccc(NCCC4CCCN4C)cc3c(=O)c2cc1C` (stereo not drawn), the “activity change, negative = inhibition” value was 6.26%.
Turning to `CC(=O)c1cccc(-c2cnc3c(NC=O)cc(-c4ccccc4F)cn23)c1`, the activity change, negative = inhibition was -18.2% [at 11.4 µM].
On to `COc1cc2[nH]c(=O)n(CCCCCC(=O)N3CC=C(c4ccccc4)CC3)c(=O)c2cc1OC`, for which the Potency was 3.16 µM (active).
For `CCCCN1C(=O)/C(=C2/Sc3ccccc3N2C)S/C1=N\c1ncn[nH]1`, the “activity change, negative = inhibition” value was 5.62%.
Regarding `CCCCC(=O)OCC(=O)C1(O)Cc2c(O)c3c(c(O)c2C(OC2CC(NC(=O)C(F)(F)F)C(O)C(C)O2)C1)C(=O)c1c(OC)cccc1C3=O` (stereo not drawn), the Potency is 3.16 µM (active).
The same measure, in the same setting: the result for `CC1CCN(Cc2c(C(=O)N/N=C/c3cc(Br)ccc3O)nnn2-c2nonc2N)CC1` reads 0.447 µM (active); that for `CCn1cc(C(=O)NCc2cccc(F)c2)c(=O)c2cc(F)c(N3CCN(C(=O)c4ccco4)CC3)cc21`, 15.8 µM (active); that for `COc1cccc(/C=N/NC(=O)c2cc(-c3ccccn3)nc3ccccc23)c1O`, 2.82 µM (active).
Regarding `CN(C)c1ccccc1-c1cc(NC=O)c2ncc(-c3cccc(C(F)(F)F)c3)n2c1`, the activity change, negative = inhibition is -12.7% [at 11.4 µM].
On the same count and under the same terms, the result for `CCCC/C(C)=N/NC(=O)c1cn(-c2ccccc2)nc1-c1ccccc1` reads -28.6% [at 11.4 µM].
Regarding `Cc1cc(C)nc(NNS(=O)(=O)c2ccc(F)c(Cl)c2)n1`, the activity change, negative = inhibition is -15.9% [at 11.4 µM].
Same read-out and setting: the result for `Cc1cc2oc3cc(NCCC4CCCN4C)ccc3c(=O)c2cc1C` (stereo not drawn) reads 108%.
As for `CCn1cc(C(=O)NCCCN2CCCC(C)C2)c(=O)c2cc(S(=O)(=O)N3CCc4ccccc4C3)ccc21` (stereo not drawn), the “activity change, negative = inhibition” value was -12.8%.
The same measure, in the same setting: the result for `CN1CCN(c2ccc(S(=O)(=O)N3CCCCC3)cc2NC(=O)/C=C/c2ccc(Cl)c([N+](=O)[O-])c2)CC1` reads -27% [at 11.4 µM].
Turning to `O=C(NCc1ccco1)c1ccc(-c2cccc(Cl)c2)o1`, the “activity change, negative = inhibition” value is 34.1%.
Take `O=C1C=C(NCCc2cc(Br)c(O)c(Br)c2)C(=O)c2ncccc21`: the Potency was 8.91 µM (active).
Regarding `CCCC(=O)NC(c1ccc(C(C)C)cc1)c1ccc2cccnc2c1O` (stereo not drawn), the Potency was 0.355 µM (active).
Same read-out and setting: the result for `CC[C@H]1CN2CCc3cc(OC)c(OC)cc3C2C[C@@H]1C[C@H]1NCCc2cc(OC)c(OC)cc21` (stereo partly drawn) reads 1.12 µM (active).
As for `CCC(=O)OCCNc1cc(Sc2nc3ccccc3[nH]2)c2nonc2c1[N+](=O)[O-]`, the activity change, negative = inhibition is -17% [at 11.4 µM].
Take `CC(C)(C)c1ccc(Oc2ccc(N)cn2)cc1`: the Potency is 3.98 µM (active).
On to `COc1ccc(C(=O)NCC(=O)N/N=C/c2ccc([N+](=O)[O-])s2)cc1OC`, for which the Potency is 12.6 µM (active).
Consider `COc1ccc2c(c1)CC(N1CCN(C)CC1)c1cc(OC)ccc1S2` (stereo not drawn), for which the Potency was 28.2 µM (active).
On the same count and under the same terms, the result for `Cc1cc(C(=O)N/N=C/c2cc(Br)cc([N+](=O)[O-])c2O)c2ccccc2n1` reads 3.55 µM (active).
The same measure, in the same setting: the result for `Cc1cc(C)c(C(=O)N2CCCC(N3CCN(c4cccc(C(F)(F)F)c4)CC3)C2)o1` (stereo not drawn) reads 3.55 µM (active).
On the same count and under the same terms, the result for `COc1ccc(Nc2c3ccccc3nc3ccccc23)cc1` reads 10 µM (active).
With `CN(C)C(=O)CSc1nc(-c2ccccc2)nc2c1CCCC2`, the “activity change, negative = inhibition” value was -18.6%.
On the same count and under the same terms, the result for `Cc1nc2cc(NC(=O)CSc3nc4c(C)cccc4cc3C#N)ccc2s1` reads -19.4%.
On the same count and under the same terms, the result for `COc1cc(C(=O)O/N=C(\N)Cc2ccc([N+](=O)[O-])cc2)cc(OC)c1OC` reads -6.35% [at 11.4 µM].
On to `Cc1ccnc(N2C(=O)c3cccc4c([N+](=O)[O-])ccc(c34)C2=O)c1`, for which the Potency is 12.6 µM (active).
Still for that read-out and setting: the result for `O=C1C=C(Nc2ccccc2O)c2ccccc2C1=O` reads 10 µM (active).
For the molecule `CN(CC(=O)NCc1ccc(F)cc1)CC(=O)Nc1ccc(Cl)c(C(F)(F)F)c1`, the Potency is 17.8 µM (active).
On the same count and under the same terms, the result for `CC(=NNC(=O)c1ccncc1)c1ccc(O)cc1O` reads 11.2 µM (active).
On to `C[C@H]1O[C@@H](O[C@H]2[C@@H](O)C[C@H](O[C@H]3[C@@H](O)C[C@H](O[C@H]4CC[C@@]5(C)[C@H](CC[C@@H]6[C@@H]5C[C@@H](O)[C@]5(C)[C@@H](C7=CC(=O)OC7)CC[C@]65O)C4)O[C@@H]3C)O[C@@H]2C)C[C@H](O)[C@@H]1O`, for which the “activity change, negative = inhibition” value was -12%.
Same read-out and setting: the result for `Cc1ccc(NC(=O)COc2ccc(/C=C3/SC(=Nc4ccccc4)N(Cc4cccnc4)C3=O)cc2)cc1` reads -6.8%.
`CCN1CCN(C(c2ccc(C(F)(F)F)cc2)c2ccc3cccnc3c2O)CC1` (stereo not drawn): the Potency was 14.1 µM (active).
Same read-out and setting: the result for `Cn1nnnc1Sc1ncnc2scc(-c3ccsc3)c12` reads 11.2 µM (active).
Consider `COc1ccc(NC(C)C(=O)N/N=C/c2c(O)ccc3ccccc23)cc1` (stereo not drawn), for which the Potency was 6.31 µM (active).
For `Cc1cc(Nc2cccc([N+](=O)[O-])c2)n2c(nc3ccccc32)c1C#N`, the Potency was 1.26 µM (active).
As for `CC1CCN(Cc2c(C(=O)N/N=C/c3cc(Cl)ccc3O)nnn2-c2nonc2N)CC1`, the Potency was 0.562 µM (active).
In the case of `O=C(Nc1cccc(C(F)(F)F)c1)N1CCC(c2nc(-c3ccc(F)cc3)no2)CC1`, the Potency is 11.2 µM (active).
As for `O=c1cc(N2CCN(c3ccccc3)CC2)[nH]c(=O)n1C1CCCCC1`, the “activity change, negative = inhibition” value was 100%.
Still for that read-out and setting: the result for `Cc1ccc2nc(N(CCCN(C)C)C(=O)c3ccc(S(=O)(=O)N4CCCCCC4)cc3)sc2c1` reads -18.5% [at 11.4 µM].
As for `Cc1ccc(Cl)cc1N1CCN(C(=O)CCS(=O)(=O)c2ccc3c(c2)NC(=O)CO3)CC1`, the Potency is 14.1 µM (active).
On to `CCN1CCN(CCCNC(=O)c2ccc(/C=C3/Sc4ccccc4N(Cc4ccccc4F)C3=O)cc2)CC1`, for which the “activity change, negative = inhibition” value is 12.2%.
Consider `O=C(NCC1CC1)c1ccc2c(c1)S(=O)(=O)c1cc(Cl)ccc1C2=O`, for which the activity change, negative = inhibition is -10.6% [at 11.4 µM].
In the case of `Nc1c(C(=O)NCc2ccccc2)c2nc3ccccc3nc2n1-c1ccc2c(c1)OCO2`, the activity change, negative = inhibition was 26.3% [at 11.4 µM].
Regarding `COc1ccc(-c2nn(-c3ccccc3)cc2C(=O)NC(=S)NNC(=O)c2ccncc2)cc1`, the Potency was 8.91 µM (active).
Still for that read-out and setting: the result for `O=C(N/N=C(\c1ccccc1)c1ccccn1)c1ccccc1Cl` reads 3.98 µM (active); that for `C=CCn1c(COc2ccccc2)nnc1SC(C)C(=O)N/N=C/c1cc(Cl)ccc1O` (stereo not drawn), 10 µM (active); that for `Cc1cc(C(=O)CN2C(=O)c3ccccc3S2(=O)=O)c(C)n1CC1CCCO1` (stereo not drawn), 0.501 µM (active).
For the molecule `Brc1cnc2nc(SCc3nc4ccccc4[nH]3)[nH]c2c1`, the activity change, negative = inhibition was 361% [at 11.4 µM].
Regarding `Cc1ccc(/C=C2/SC(=S)N(CCCC(=O)Nc3ccc(O)cc3)C2=O)cc1`, the Potency was 2 µM (active).
Still for that read-out and setting: the result for `CCCCC(=O)NC(c1ccc(N(C)C)cc1)c1ccc2cccnc2c1O` (stereo not drawn) reads 1.78 µM (active).
Take `COc1ccc(Cn2c(-c3ccc(C)cc3)c[n+]3ccccc23)cc1`: the Potency is 1 µM (active).
Take `OC1(c2ccc(Cl)cc2)CCN(Cc2c[nH]c3ccccc23)CC1`: the activity change, negative = inhibition is -23.5% [at 11.4 µM].
For the molecule `O=C(CSc1ccc2c(c1)OCCO2)Nc1ccc(Cl)cn1`, the “activity change, negative = inhibition” value was 294%.
Take `CCCCCc1ccc(OCCCC[n+]2cccc(C)c2)c(CCCCC)c1`: the Potency was 4.47 µM (active).
